In PubChem BioAssay (NCI):
Compounds without any hit were thinned out: in the full panel of roughly 83,000, 20% have a hit.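 Method: cells in 96-well plates; compound added at one concentration; 48 h incubation; percent growth measured; values under 10 scored active.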 Unmarked numbers belong to inactive results. The source made the active and inactive calls.

Legend:
Assay in all cases: NCI-60 one-dose screen, 48 h (100 = growth as untreated, 0 = no growth, -100 = all killed)
Conditions in all cases: 10 µM unless noted
HCT-15 colon = system: HCT-15 colon
HT29 colon = system: HT29 colon
SNB-75 CNS = system: SNB-75 CNS
SNB-19 CNS = system: SNB-19 CNS
SK-MEL-5 melanoma = system: SK-MEL-5 melanoma
UACC-62 melanoma = system: UACC-62 melanoma
LOX IMVI melanoma = system: LOX IMVI melanoma
SK-MEL-28 melanoma = system: SK-MEL-28 melanoma
SK-MEL-2 melanoma = system: SK-MEL-2 melanoma
SN12C renal = system: SN12C renal
UO-31 renal = system: UO-31 renal
TK-10 renal = system: TK-10 renal
ACHN renal = system: ACHN renal
CAKI-1 renal = system: CAKI-1 renal
A498 renal = system: A498 renal
CCRF-CEM leukemia = system: CCRF-CEM leukemia
MOLT-4 leukemia = system: MOLT-4 leukemia
PC-3 prostate = system: PC-3 prostate
EKVX NSCLC = system: EKVX NSCLC

Row | SMILES | growth (HCT-15 colon) | growth (HT29 colon) | growth (SNB-75 CNS) | growth (SNB-19 CNS) | growth (SK-MEL-5 melanoma) | growth (UACC-62 melanoma) | growth (LOX IMVI melanoma) | growth (SK-MEL-28 melanoma) | growth (SK-MEL-2 melanoma) | growth (SN12C renal) | growth (UO-31 renal) | growth (TK-10 renal) | growth (ACHN renal) | growth (CAKI-1 renal) | growth (A498 renal) | growth (CCRF-CEM leukemia) | growth (MOLT-4 leukemia) | growth (PC-3 prostate) | growth (EKVX NSCLC)
1 | Cc1nn2c(-c3nc4cc(Cl)c(Cl)cc4[nH]3)c(-c3ccc(F)cc3)nc2s1 | 76.8% | 20% | -43.7% (active) | 25.7% | 31.9% | 15.9% | 19.5% | 22.9% | 57.9% | 34% | -67.1% (active) | -33.1% (active) | 9.13% (active) | 13% | 29.8% | 66.5% | 76.3% |  | 
2 | CCN1CCN(C(=O)[C@@]2(C)CC[C@]3(C)CC[C@]4(C)C(=CC(=O)[C@@H]5[C@@]6(C)CC[C@H](OCCC#N)C(C)(C)[C@@H]6CC[C@]54C)[C@@H]3C2)CC1 | 69.5% | 42.6% | 59.9% | 103% | 90.2% | 87.1% |  | 67.7% | 93.5% | 83.1% | 69.8% |  | 98.3% | 80.2% | 101% | 63.4% | 62.8% | 72.1% | 85.7%
3 | COc1ccc(/C=C/C(=O)NCC(C)O)cc1 (stereo not given) | 102% | 95.1% | 84.7% | 109% | 101% |  | 97.2% | 102% | 93.3% | 105% | 81.9% | 89.1% | 102% | 95.8% | 92.7% | 106% | 109% | 94.5% | 99.4%
4 | Cc1ccccc1-c1nc(C(Cl)Cl)nc2cc(-c3ccccc3)nn12 | 36.1% | 13.7% | 8.7% (active) | 69.8% | 86.4% | 74.4% |  | 97.3% | 101% | 81.4% | 57.2% | 65.1% | 41.1% | 44.8% | 85.4% | 102% | 83.9% | 62% | 57.8%
5 | CCCCCCCN(CCCCCCC)C(=N)c1ccnc2ccccc12 | -72.1% (active) | -50.2% (active) | -68.3% (active) | -51.1% (active) | -98.3% (active) |  | -94.4% (active) | -74.1% (active) | -46.5% (active) | -42% (active) | -62.5% (active) | 14.9% | -81.9% (active) | 3.85% (active) | -17.2% (active) |  | -16.5% (active) | -22.4% (active) | -15.6% (active)
6 | Cc1cccc2c1NC(=O)[C@@]21[C@H](C(=O)c2ccccc2)[C@]2(C(=O)Nc3ccccc32)[C@H]2CCCN21 | 9.8% [100 µM] (active) | 3.18% [100 µM] (active) | -25.4% [100 µM] (active) | -5.94% [100 µM] (active) | 31% [100 µM] | 22.5% [100 µM] |  | 46.4% [100 µM] | 18.1% [100 µM] | 10.3% [100 µM] | 30.5% [100 µM] | 39% [100 µM] | 5.91% [100 µM] (active) | 11.6% [100 µM] | 39.8% [100 µM] | 5.86% [100 µM] (active) | 12.3% [100 µM] | 21.7% [100 µM] | 30.6% [100 µM]
7 | CC(=O)Cc1nsc(NC(=O)c2ccoc2COc2ccccc2)n1 | 105% | 107% | 99.4% | 93.6% | 101% | 93% |  | 103% | 107% | 90.2% | 77.1% | 107% | 99.7% | 99.8% | 97.4% | 93.2% | 106% | 89.9% | 91.1%
8 | C=C1CC[C@@H](C(=O)OC)Cc2nc(C)ccc21 | 102% | 104% | 100% | 97.1% | 101% | 96.9% |  | 107% | 103% | 96.4% | 93.6% | 101% | 103% | 90.9% | 106% | 102% | 101% | 98.4% | 99.8%
9 | COC(=O)[C@]12CC[C@@H](C)[C@H](C)[C@@H]1C1=CC[C@@H]3[C@@]4(C)CC(=O)[C@H](OC(=O)c5ccco5)[C@@]5(C)COC(=C45)C[C@@]3(C)[C@]1(C)CC2 | 24.1% | 20.1% | 41.7% | 40.4% | -46.1% (active) |  | 6.2% (active) | 33% | 8.78% (active) |  | 29.3% | 38.5% | 25.9% | 28.7% | 13.1% | 25.1% | 24.4% | 17.3% | 35.6%
10 | N#CC1=C(N)Oc2c(sc3c(F)cccc23)C1c1ccc(Cl)cc1 (stereo not given) | 23.9% | 15.6% | 13.8% | 29.2% | 18.1% |  | 30.3% | 49.6% | -3.89% (active) | 36.2% | 41.7% | 78.4% | 42% |  | 46.6% | 15.1% | 8.38% (active) | 8.41% (active) | 51.4%
